From PubChem BioAssay AID1159580 (chemical genetic matrix, 2015)
“And” between values parts separate entries of the source, which are not always exact repeats. Equal values may be shown once. Out of some 5,500 compounds screened, about 2,000 (36%) were called active. Another 18% or so got no clear call; they are omitted. Cut-off read from the data, not from the text of the source: active = normalized growth mostly below about 0.91 (no sharp cut-off); inconclusive = no clear call, values can overlap the other calls; inactive = mostly above about 0.92. Some of the results follow.

Experiment: chemical genetic growth profiling, strain panel (AID 1159580);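 note: tested at 20 µM; growth read once vehicle control cultures reached saturation at 30 °C; 1 = growth at the plate median or of vehicle wells; lower values mean less growth of the strain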
Conditions: S. cerevisiae deletion strains, growth OD

Measured: normalized growth

COc1cc(C)c2c(=O)cc(-c3ccccc3)oc2c1
0.914 (inactive) and 0.876 (active): locus YJL095W, strain BCK1, stronger effect = lower value
active: locus YAL030W, strain snc1, stronger effect = lower value 0.928 | locus YBL061C, strain skt5, stronger effect = lower value 0.915 | locus YBR023C, strain chs3, stronger effect = lower value 0.913 | locus YCL011C, strain gbp2, stronger effect = lower value 0.891 | locus YCR088W, strain abp1, stronger effect = lower value 0.92 | locus YDL040C, strain nat1, stronger effect = lower value 0.93 | locus YDR137W, strain rgp1, stronger effect = lower value 0.762 | locus YDR392W, strain spt3, stronger effect = lower value 0.47 | locus YEL003W, strain gim4, stronger effect = lower value 0.893 | locus YER155C, strain BEM2 (second series), stronger effect = lower value 0.505 | locus YGL167C, strain pmr1, stronger effect = lower value 0.913 | locus YGL240W, strain doc1, stronger effect = lower value 0.856 | locus YGL253W, strain hxk2, stronger effect = lower value 0.909 | locus YHR142W, strain chs7, stronger effect = lower value 0.73 | locus YJL095W, strain BCK1 (second series), stronger effect = lower value 0.919 | locus YJL129C, strain trk1, stronger effect = lower value 0.833 | locus YJL164C, strain tpk1, stronger effect = lower value 0.909 | locus YJL166W, strain qcr8, stronger effect = lower value 0.893 | locus YJR066W, strain TOR1, stronger effect = lower value 0.814 | locus YKL160W, strain elf1, stronger effect = lower value 0.884 | locus YKR026C, strain gcn3, stronger effect = lower value 0.92 | locus YLR027C, strain aat2, stronger effect = lower value 0.917 | locus YLR113W, strain HOG1, stronger effect = lower value 0.721 | locus YLR221C, strain rsa3, stronger effect = lower value 0.887 | locus YLR262C, strain YPT6 (second series), stronger effect = lower value 0.757 | locus YLR320W, strain mms22, stronger effect = lower value 0.728 | locus YLR342W, strain FKS1, stronger effect = lower value 0.901 | locus YMR205C, strain PFK2, stronger effect = lower value 0.791 | locus YNL071W, strain lat1, stronger effect = lower value 0.687 | locus YNL183C, strain NPR1, stronger effect = lower value 0.796 | locus YOR184W, strain ser1, stronger effect = lower value 0.866 | locus YOR231W, strain MKK1, stronger effect = lower value 0.857 | locus YOR265W, strain rbl2, stronger effect = lower value 0.922 | locus YOR270C, strain vph1, stronger effect = lower value 0.701 | locus YOR290C, strain snf2, stronger effect = lower value 0.82 | locus YPL051W, strain arl3, stronger effect = lower value 0.904 | locus YPL078C, strain atp4, stronger effect = lower value 0.886
inactive: locus YAL021C, strain ccr4, stronger effect = lower value 0.983 | locus YAL026C, strain drs2, stronger effect = lower value 0.922 | locus YBR009C, strain hhf1, stronger effect = lower value 0.946 | locus YBR021W, strain FUR4, stronger effect = lower value 0.921 | locus YBR171W, strain sec66, stronger effect = lower value 0.911 | locus YBR229C, strain ROT2, stronger effect = lower value 0.984 | locus YBR231C, strain swc5, stronger effect = lower value 0.925 | locus YBR279W, strain paf1, stronger effect = lower value 0.942 | locus YCL016C, strain dcc1, stronger effect = lower value 0.93 | locus YCL029C, strain bik1, stronger effect = lower value 0.968 | locus YCL061C, strain MRC1, stronger effect = lower value 0.927 | locus YCL069W, strain vba3, stronger effect = lower value 0.939 | locus YDL005C, strain med2, stronger effect = lower value 0.956 | locus YDL035C, strain GPR1, stronger effect = lower value 1.01 | locus YDL074C, strain BRE1, stronger effect = lower value 0.896 | locus YDL101C, strain DUN1, stronger effect = lower value 0.948 | locus YDL134C, strain PPH21, stronger effect = lower value 0.998 | locus YDL185W, strain tfp1, stronger effect = lower value 0.979 | locus YDL192W, strain arf1, stronger effect = lower value 0.966 | locus YDR001C, strain nth1, stronger effect = lower value 0.938 | locus YDR069C, strain doa4, stronger effect = lower value 0.941 | locus YDR101C, strain arx1, stronger effect = lower value 0.989 | locus YDR150W, strain NUM1, stronger effect = lower value 1.02 | locus YDR159W, strain sac3, stronger effect = lower value 0.9 | locus YDR162C, strain NBP2, stronger effect = lower value 0.996 | locus YDR195W, strain ref2 1 | locus YDR297W, strain sur2, stronger effect = lower value 0.927 | locus YDR318W, strain mcm21, stronger effect = lower value 0.968 | locus YDR334W, strain swr1, stronger effect = lower value 0.938 | locus YDR335W, strain msn5, stronger effect = lower value 0.942 | locus YDR388W, stronger effect = lower value 0.967 | locus YDR502C, strain sam2, stronger effect = lower value 0.977 | locus YEL037C, strain rad23, stronger effect = lower value 0.942 | locus YEL061C, strain CIN8 (second series), stronger effect = lower value 0.926 | locus YEL061C, strain CIN8, stronger effect = lower value 0.985 | locus YER015W, strain faa2, stronger effect = lower value 0.945 | locus YER016W, strain bim1, stronger effect = lower value 0.935 | locus YER110C, stronger effect = lower value 0.963 | locus YER111C, strain swi4, stronger effect = lower value 0.96 | locus YER155C, strain BEM2, stronger effect = lower value 0.973 | locus YER167W, strain BCK2, stronger effect = lower value 0.994 | locus YFR010W, strain ubp6, stronger effect = lower value 0.933 | locus YGL078C, strain dbp3, stronger effect = lower value 0.972 | locus YGL086W, strain mad1, stronger effect = lower value 0.973 | locus YGL173C, strain kem1, stronger effect = lower value 0.935 | locus YGL227W, strain vid30, stronger effect = lower value 0.924 | locus YGL248W, strain PDE1, stronger effect = lower value 0.955 | locus YGR078C, strain PAC10, stronger effect = lower value 0.955 | locus YGR135W, strain pre9, stronger effect = lower value 0.98 | locus YGR252W, strain gcn5, stronger effect = lower value 0.96 | locus YHR013C, strain ard1, stronger effect = lower value 0.904 | locus YHR027C, strain rpn1, stronger effect = lower value 0.94 | locus YHR030C, strain SLT2, stronger effect = lower value 0.995 and 0.867 | locus YHR079C, strain IRE1 (second series), stronger effect = lower value 0.974 | locus YHR079C, strain IRE1, stronger effect = lower value 0.868 | locus YHR094C, strain hxt1, stronger effect = lower value 0.965 | locus YHR129C, strain ARP1, stronger effect = lower value 0.976 | locus YHR200W, strain rpn10, stronger effect = lower value 0.963 | locus YIL066C, strain RNR3, stronger effect = lower value 0.996 | locus YIL073C, strain SPO22, stronger effect = lower value 0.949 | locus YIL125W, strain kgd1, stronger effect = lower value 0.964 | locus YIR030C, strain dcg1, stronger effect = lower value 0.958 | locus YJL092W, strain hpr5, stronger effect = lower value 0.923 | locus YJL115W, strain asf1, stronger effect = lower value 0.955 | locus YJL134W, strain LCB3, stronger effect = lower value 0.987 | locus YJL154C, strain vps35, stronger effect = lower value 0.942 | locus YJL168C, strain set2, stronger effect = lower value 0.969 | locus YJL187C, strain SWE1 (second series), stronger effect = lower value 0.954 | locus YJL187C, strain SWE1, stronger effect = lower value 0.933 | locus YJR043C, strain POL32, stronger effect = lower value 1.03 | locus YKL009W, strain mrt4, stronger effect = lower value 0.954 | locus YKL068W, stronger effect = lower value 0.966 | locus YKL085W, strain MDH1 (second series), stronger effect = lower value 0.965 | locus YKL085W, strain MDH1, stronger effect = lower value 0.965 | locus YKR001C, strain vps1, stronger effect = lower value 0.982 | locus YKR091W, strain srl3, stronger effect = lower value 0.934 | locus YLL001W, strain dnm1, stronger effect = lower value 0.932 | locus YLL026W, stronger effect = lower value 0.944 | locus YLL041C, strain sdh2, stronger effect = lower value 0.935 | locus YLR039C, strain RIC1, stronger effect = lower value 1.08 | locus YLR058C, strain SHM2, stronger effect = lower value 0.975 | locus YLR102C, strain apc9, stronger effect = lower value 0.974 | locus YLR258W, strain gsy2, stronger effect = lower value 0.921 | locus YLR262C, strain YPT6, stronger effect = lower value 1.05 | locus YLR268W, strain sec22, stronger effect = lower value 0.958 | locus YLR330W, strain CHS5, stronger effect = lower value 0.973 | locus YLR342W, strain FKS1 (second series), stronger effect = lower value 0.979 | locus YLR357W, strain rsc2, stronger effect = lower value 0.87 | locus YLR370C, strain arc18, stronger effect = lower value 0.945 | locus YLR371W, strain rom2, stronger effect = lower value 0.966 | locus YLR384C, strain iki3, stronger effect = lower value 0.925 | locus YLR418C, strain cdc73, stronger effect = lower value 0.843 | locus YML016C, strain PPZ1, stronger effect = lower value 0.972 | locus YML032C, strain rad52, stronger effect = lower value 0.968 | locus YML120C, strain ndi1, stronger effect = lower value 0.941 | locus YML124C, strain tub3, stronger effect = lower value 0.973 | locus YMR058W, strain fet3, stronger effect = lower value 0.917 | locus YMR078C, strain ctf18, stronger effect = lower value 0.952 | locus YMR125W, strain sto1, stronger effect = lower value 0.929 | locus YMR129W, stronger effect = lower value 0.937 | locus YMR223W, strain ubp8, stronger effect = lower value 0.967 | locus YMR231W, strain pep5, stronger effect = lower value 0.951 | locus YMR307W, strain GAS1, stronger effect = lower value 1.23 | locus YNL067W, strain RPL9B, stronger effect = lower value 0.964 | locus YNL209W, strain ssb2, stronger effect = lower value 0.961 | locus YNL233W, strain BNI4, stronger effect = lower value 0.952 | locus YNL248C, strain rpa49, stronger effect = lower value 0.912 | locus YNL250W, strain rad50, stronger effect = lower value 0.953 | locus YNL271C, strain bni1, stronger effect = lower value 0.944 | locus YNL298W, strain CLA4, stronger effect = lower value 0.953 | locus YNL307C, strain MCK1, stronger effect = lower value 0.918 | locus YNL322C, strain KRE1 (second series), stronger effect = lower value 0.932 | locus YNR049C, strain mso1, stronger effect = lower value 0.924 | locus YNR052C, strain pop2, stronger effect = lower value 0.958 | locus YOL006C, strain TOP1, stronger effect = lower value 0.686 | locus YOL012C, strain htz1 1.23 | locus YOL147C, strain pex11, stronger effect = lower value 0.97 | locus YOR001W, strain rrp6, stronger effect = lower value 0.932 | locus YOR061W, strain CKA2, stronger effect = lower value 0.979 | locus YOR069W, strain VPS5, stronger effect = lower value 0.979 | locus YOR070C, strain gyp1, stronger effect = lower value 0.93 | locus YOR080W, strain dia2, stronger effect = lower value 0.943 | locus YOR083W, strain WHI5, stronger effect = lower value 0.907 | locus YOR106W, strain vam3, stronger effect = lower value 0.896 | locus YOR136W, strain idh2, stronger effect = lower value 0.972 | locus YOR144C, strain elg1, stronger effect = lower value 0.968 | locus YOR316C, strain cot1, stronger effect = lower value 0.966 | locus YPL106C, strain sse1, stronger effect = lower value 0.852 | locus YPL240C, strain hsp82, stronger effect = lower value 0.934 | locus YPL256C, strain CLN2, stronger effect = lower value 0.872 | locus YPR119W, strain clb2, stronger effect = lower value 0.973 | locus YPR141C, strain kar3, stronger effect = lower value 0.954 | locus YPR163C, strain tif3, stronger effect = lower value 0.982 | locus YPR167C, strain met16, stronger effect = lower value 0.958 | strain wtn01, stronger effect = lower value 0.968
